Source: PubChem
Only some compounds are listed: those with a hit (about 4.2% of all), similar ones and a draw of the others.
Mtb FBA inh – Mtb FBA enzyme inhibitors, primary screen, biochemical, fluorescence, strain H37Rv. Fructose-bisphosphate aldolase (Mycobacterium tuberculosis (strain ATCC 25618 / H37Rv)), …. purified M. tuberculosis FBA, fluorescence read-out. inhibition, % at 1 µM. AID 588726, 2011. 360,000 tested, 2.3% active; in the data active means inhibition above about 27%
RecA splice inh – Mtb RecA intein splicing inhibitors, primary screen, biochemical, fluorescence, HTS; 290,000 tested, 0.75% active; inhibition, % (no concentration beside the values); Protein RecA (Mycobacterium tuberculosis (strain ATCC 25618 / H37Rv)), P9WHJ3; cell-free RecA intein splicing; in the data active means inhibition above about 30%
BJeLR lethal – MLPCN primary cell-based screen for lethality selective to Ras in HRASV12 cells; inhibition, % (concentration not given with the values); 300,000 tested, 0.17% active; BJeLR (HRASV12) viability, CellTiter-Glo ATP luminescence, 48 h; AID 1554, 2009; in the data active means inhibition above about 50%
PrPC surface inh – inhibitors of human cell surface prion protein PrPC, primary screen, cell-based, TR-FRET; Major prion protein (Homo sapiens), P04156; inhibition, % at 13.8 µM; TR-FRET read-out; 370,000 tested, 0.43% active; in the data active means inhibition above about 24%
GDH-TPI inh – GDH-TPI coupling enzyme inhibitors, primary screen, artefact control for M. tuberculosis FBA inhibitor project, biochemical, absorbance, full deck; GDH-TPI coupled enzyme counterscreen, NADH absorbance; inhibition, % at 4.8 µM; 360,000 tested, 1.2% active; in the data active means inhibition above about 30%
PrPC confirm – confirmation of inhibitors of cell surface human prion protein, confirmation, cell-based, TR-FRET; inhibition, % at 13.8 µM; shares compounds with PrPC surface inh; cell surface PrPC level; 1,500 tested, 65% active; in the data active means inhibition above about 25%
LD9 tox – cytotoxicity in LD9 cells, cytotoxicity control for cell surface PrPc inhibitor project, cell-based, luminescence, high throughput; shares compounds with PrPC surface inh; luminescence viability; inhibition, % at 13.8 µM; 1,500 tested, 29% active; AID 743201, 2013; in the data active means inhibition above about 9.5%
Numbers stand for hits.

How did CC(=O)c1cccc(NC(=O)C2=CN3CCS(=O)(=O)N=C3C=C2)c1 do in these assays?
Mtb FBA inh: inactive; PrPC surface inh: 46.1; GDH-TPI inh: inactive; PrPC confirm: 45.5; LD9 tox: inactive

Results for c1ccc2[nH]c(CNc3nc(N4CCOCC4)nc4c3ncn4-c3ccsc3)nc2c1 ?
PrPC surface inh: inactive

What do the screens show for `C=C1C(=O)OC2CC3(C)OC3C3OC3C3=CC(OC3=O)C12` (stereo unspecified)?
Mtb FBA inh: inactive; PrPC surface inh: 92.7; GDH-TPI inh: inactive; PrPC confirm: 79.5; LD9 tox: 21.0

Results for O=C(O)c1ccc(NC(=O)C2CC=CCC2C(=O)O)cc1 (stereo unspecified) ?
Mtb FBA inh: inactive; RecA splice inh: inactive; BJeLR lethal: inactive; PrPC surface inh: 31; GDH-TPI inh: inactive; PrPC confirm: inactive; LD9 tox: inactive

What do the screens show for `CCOc1ccc2c(c1)c(N=NC(=N)N)c(O)n2C`?
Mtb FBA inh: inactive; RecA splice inh: inactive; BJeLR lethal: inactive; PrPC surface inh: inactive; GDH-TPI inh: inactive

How did CCn1cc(Br)c(C(=O)Nc2ccccc2C(=O)OC)n1 do in these assays?
Mtb FBA inh: inactive; RecA splice inh: inactive; BJeLR lethal: inactive; PrPC surface inh: inactive; GDH-TPI inh: inactive

Results for Cc1ccc(-n2nc3c(SCCN4CCOCC4)nnc(C)c3c2C)cc1 ?
Mtb FBA inh: inactive; RecA splice inh: inactive; BJeLR lethal: inactive; PrPC surface inh: 33.1; GDH-TPI inh: inactive; PrPC confirm: 56.0; LD9 tox: inactive

Results for CC(=O)NC(Cc1ccccc1)P(=O)(O)O (stereo unspecified) ?
PrPC surface inh: inactive

Results for CSc1cccc(NS(=O)(=O)c2ccc3c(c2)CCN3C(C)=O)c1 ?
Mtb FBA inh: inactive; RecA splice inh: inactive; BJeLR lethal: inactive; PrPC surface inh: 25.3; GDH-TPI inh: inactive; PrPC confirm: inactive; LD9 tox: 14.6

How did N#Cc1c(-c2ccccc2)nc(SCC(=O)NC2CCCCC2)[nH]c1=O do in these assays?
Mtb FBA inh: inactive; RecA splice inh: inactive; PrPC surface inh: 36; GDH-TPI inh: inactive; PrPC confirm: 39; LD9 tox: inactive

Results for Cn1nc([N+](=O)[O-])nc1S(C)(=O)=O ?
Mtb FBA inh: inactive; RecA splice inh: inactive; BJeLR lethal: inactive; PrPC surface inh: inactive; GDH-TPI inh: inactive

What do the screens show for `CCN(CC)C(=O)CSC(Nc1ccc(F)cc1)=C(C#N)C#N`?
Mtb FBA inh: inactive; RecA splice inh: inactive; BJeLR lethal: inactive; PrPC surface inh: inactive; GDH-TPI inh: inactive

What do the screens show for `COc1cc(N(C)C)ccc1C=c1c2ccccc2n2c1cc(-c1ccccc1)[n+]2C`?
Mtb FBA inh: inactive; PrPC surface inh: 31; GDH-TPI inh: inactive; PrPC confirm: 48; LD9 tox: 68

How did C/C(=N\NC(=O)c1cc2ccccc2cc1O)c1ccccn1 do in these assays?
Mtb FBA inh: inactive; RecA splice inh: inactive; BJeLR lethal: inactive; PrPC surface inh: inactive; GDH-TPI inh: inactive

Results for CC(=O)Nc1ccc(-c2nc3ccccc3c(=O)o2)cc1 ?
Mtb FBA inh: inactive; RecA splice inh: inactive; BJeLR lethal: inactive; PrPC surface inh: inactive; GDH-TPI inh: inactive

What do the screens show for `COC(=O)C1CN(Cc2cn(Cc3ccc(C)cc3)nn2)CCS(=O)(=O)N1Cc1ccc(Cl)cc1` (stereo unspecified)?
PrPC surface inh: inactive

What do the screens show for `CNC(=O)NC(=O)CSc1nc(-c2cccs2)c(C#N)c(=O)[nH]1`?
Mtb FBA inh: inactive; RecA splice inh: inactive; BJeLR lethal: inactive; PrPC surface inh: 120; GDH-TPI inh: inactive; PrPC confirm: 124; LD9 tox: inactive

How did CCC(C)(C)n1nnnc1CN1CCC(c2nc3ccc(C)cc3[nH]2)CC1 do in these assays?
Mtb FBA inh: inactive; RecA splice inh: inactive; BJeLR lethal: inactive; PrPC surface inh: 33; GDH-TPI inh: inactive; PrPC confirm: 32; LD9 tox: inactive

What do the screens show for `O=c1[nH]c2ccccc2nc1Cc1ccc(Cl)cc1`?
Mtb FBA inh: inactive; RecA splice inh: inactive; BJeLR lethal: inactive; PrPC surface inh: inactive; GDH-TPI inh: inactive

What do the screens show for `O=C(CSc1nnc(COc2ccc(Cl)cc2)n1Cc1ccco1)Nc1ccc2c(c1)OCO2`?
PrPC surface inh: 25.0; PrPC confirm: inactive; LD9 tox: inactive

Results for CCN1CCCC1CNC(=O)c1cc2c(-c3ccc(Cl)cc3)nn(C)c2s1 (stereo unspecified) ?
Mtb FBA inh: inactive; RecA splice inh: inactive; BJeLR lethal: inactive; GDH-TPI inh: inactive

What do the screens show for `CCc1cc2cccc(C)c2nc1SCC(=O)Nc1nonc1C`?
Mtb FBA inh: inactive; RecA splice inh: inactive; BJeLR lethal: inactive; PrPC surface inh: 30.6; GDH-TPI inh: inactive; PrPC confirm: 35.2; LD9 tox: inactive

Results for N#Cc1c(-c2cccs2)nc(SCc2ccc(Cl)cc2)[nH]c1=O ?
Mtb FBA inh: inactive; RecA splice inh: inactive; BJeLR lethal: inactive; PrPC surface inh: 109; GDH-TPI inh: inactive; PrPC confirm: 119; LD9 tox: inactive

Results for CCOC(=O)Cn1cc(CN2C(C(=O)OC)CN(Cc3ccc(C)cc3)CCS2(=O)=O)nn1 (stereo unspecified) ?
PrPC surface inh: inactive

How did COC(=O)[C@H](C(C)C)N(CCc1cn(CC2CCCCC2)nn1)S(=O)(=O)c1ccc(F)cc1Br do in these assays?
PrPC surface inh: inactive

What do the screens show for `COC(=O)C1CN(Cc2cn(Cc3ccc(OC)cc3)nn2)CCS(=O)(=O)N1Cc1ccc(C)cc1` (stereo unspecified)?
PrPC surface inh: inactive

Results for CCOc1ccc(-n2nc3c(SCCN4CCCC4)nnc(C)c3c2C)cc1 ?
Mtb FBA inh: inactive; RecA splice inh: inactive; BJeLR lethal: inactive; PrPC surface inh: 55.1; GDH-TPI inh: inactive; PrPC confirm: 73.8; LD9 tox: inactive
